Test results published in PMC13494018.
A number with no mark means an inactive call. No rule for the calls is given here.

B1: design_600_24101276-ad9d-4944-b73e-53bb160363ad_1742_dldesign_0_cycle1_af2pred (protein)
chain: MEEKYKKAKELLEKAKEEFKKGNYEKALKLAAESVALGYEALGDEEEAKKAKEKAEEALKNPETLGAVAGELLAEAKGLVHLLEIKIN
B2: design_600_24101276-ad9d-4944-b73e-53bb160363ad_1759_dldesign_0_cycle1_af2pred (protein)
chain: GEEASKKAKEDAKLVSEAAKYAKEAGKYAKKIAELKPEKAEEAKKIKEKSAKLLYELADNIEDEEKAKEYLDEIKKLYKEAEELYKEA
B3: design_600_24101276-ad9d-4944-b73e-53bb160363ad_1809_dldesign_0_cycle1_af2pred (protein)
chain: SMEKEEAVKRREKAIEKGEKAIEEAAKEGIEAAEKAKEVMKELKKEAEKFGKETGPEGEKAAKTIKRIAENTEHGLEAIIRREKE
B4: design_600_24101276-ad9d-4944-b73e-53bb160363ad_1872_dldesign_0_cycle1_af2pred (protein)
chain: HSEEELKLLERMREIRKRAKEAVKLLKELGEKELGEKYAKEIADLLYQSIDDPENQEKYVEEAEAKAEELEKLAEEAKKKAEE
B5: design_600_24101276-ad9d-4944-b73e-53bb160363ad_1889_dldesign_0_cycle1_af2pred (protein)
chain: MAEKEALIAELKAKAAEAKAKGAAGSAGEQFQWDVIAAGYEKGAEAAKKAKTAEEAKKAAKEAVEKAKRVAEHIKKSEEEAEKRA
B6: design_600_24101276-ad9d-4944-b73e-53bb160363ad_1891_dldesign_0_cycle1_af2pred (protein)
chain: GLEEEKKAVEEQKKKVEETGKKALEMAKSGEKAEEGLESLKKLIEETKEFAKKSKLKALAAEVTQLALEKLSEAKFELSKSKA
B7: design_600_24101276-ad9d-4944-b73e-53bb160363ad_1928_dldesign_0_cycle1_af2pred (protein)
chain: GALEEAKKVIEDARDKLSAVAAKKSPEYAKEVADNLEKVAKGEGVKEHATRAAEVLAEADPENAAELKKYLAEAVQTYLQLRAEAEK
B8: design_600_24101276-ad9d-4944-b73e-53bb160363ad_1965_dldesign_0_cycle1_af2pred (protein)
chain: SEELEKVAKEAKEAAKERIEYAKKAAEANPALAETAKRMIEGAKELAKKVEKYAKEGDLKKAERERLRIESRKEQAKETLKKL
B9: design_600_24101276-ad9d-4944-b73e-53bb160363ad_1967_dldesign_0_cycle1_af2pred (protein)
chain: GNKKLAAELLKKSIEYFIEAVKSKKLSTASGYASKSAVYFAKAVYVGTGVPPEVAYKVRLIVLEIGLKAIEKRQEELKKKE
B10: design_600_24101276-ad9d-4944-b73e-53bb160363ad_2022_dldesign_0_cycle1_af2pred (protein)
chain: MKEEAKKLAKEAKEKAKEGAANPAYKKAITLYNEALADFRAAEATGSKEAFEEGKEYFKKAEEEEKKVKEKLEKE
B11: design_600_24101276-ad9d-4944-b73e-53bb160363ad_2034_dldesign_0_cycle1_af2pred (protein)
chain: DEKVKKAKEEAEKISKEGVELAKKGAENPEKYEEYEKKAKELFDKAMAIAKEVAKENPEGGAKIAEIVHTLRAEAKAVIAKIK
B12: design_600_24101276-ad9d-4944-b73e-53bb160363ad_2105_dldesign_0_cycle1_af2pred (protein)
chain: NMEEAKKLLKETEKAAKKAVEIAGEEAKPAAEKAIKVAEKFLKYGDVEALKDILAATKAYLAKVEAEKAAAA
B13: design_600_24101276-ad9d-4944-b73e-53bb160363ad_2181_dldesign_0_cycle1_af2pred (protein)
chain: MSAAADAQLLLERAEQALAAAEANPELAPAANERIAAAAERLLGPEAAAALRAIAEEHADDPVAAVRAQYEYVAALAEKAEA
B14: design_600_24101276-ad9d-4944-b73e-53bb160363ad_2193_dldesign_0_cycle1_af2pred (protein)
chain: SLEKEIEKLAKELKKAKELDPKTAAEELRKIAKEARKVGKEAAKKDKELAKKAAKLAQEAYEAAAEKEQQARLE
B15: design_600_24101276-ad9d-4944-b73e-53bb160363ad_2211_dldesign_0_cycle1_af2pred (protein)
chain: SEAYEEAKKEAEAAVKALKELAKEKPEAKEKAEKLIKRVEEELKKAEEGNEEAARIAKGSIEARKLAAESVLKT
B16: design_600_24101276-ad9d-4944-b73e-53bb160363ad_2225_dldesign_0_cycle1_af2pred (protein)
chain: MSEGLKEAAKELVEELRETIATKSPEQARGELTLARSSAKSIEKLDPESGKELLAKVEELEKELEAKAAA
B17: design_600_24101276-ad9d-4944-b73e-53bb160363ad_2244_dldesign_0_cycle1_af2pred (protein)
chain: MEEEKKKEEKKKELKEKLKELEKKAEEAAKAAKADPAHLPELAAVAQELYQLSAEAEFEGDKETAEKAKEVARKAREVGKAARAA
B18: design_600_24101276-ad9d-4944-b73e-53bb160363ad_2321_dldesign_0_cycle1_af2pred (protein)
chain: AQKAKNEAESLLTRAEQALEAGVSGDAEQAKKAAEKIEEYAKKAEEIGKKYPEVKEYAEKKAEEIKELAKKAKEAAKKK
B19: design_600_24101276-ad9d-4944-b73e-53bb160363ad_2443_dldesign_0_cycle1_af2pred (protein)
chain: VEEAEKRAKRLKEEAEKAAKELAKEGGEEKAKELLEKAKEAAEKFLEAAKKGDGKAAADYLSEARGYIAELRIEAKKLK

Target: VTCN1, Q7Z7D3
Sequence (Q7Z7D3 whole entry): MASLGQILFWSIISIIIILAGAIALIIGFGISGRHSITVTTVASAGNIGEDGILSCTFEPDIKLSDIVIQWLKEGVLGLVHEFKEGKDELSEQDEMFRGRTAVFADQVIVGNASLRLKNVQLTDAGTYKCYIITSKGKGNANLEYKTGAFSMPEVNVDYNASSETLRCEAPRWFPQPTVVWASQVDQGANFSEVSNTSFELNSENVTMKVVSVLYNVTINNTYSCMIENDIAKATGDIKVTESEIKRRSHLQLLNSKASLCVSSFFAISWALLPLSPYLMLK

| Binder | binding in a display sort |
| --- | --- |
| B1 | not found |
| B2 | not found |
| B3 | not found |
| B4 | binds (active) |
| B5 | not found |
| B6 | not found |
| B7 | not found |
| B8 | not found |
| B9 | not found |
| B10 | not found |
| B11 | not found |
| B12 | not found |
| B13 | not found |
| B14 | not found |
| B15 | not found |
| B16 | not found |
| B17 | not found |
| B18 | not found |
| B19 | not found |
